FAK inh – FAK (human) kinase inhibition; Q05397; biochemical FAK kinase activity assay; inhibition, %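 (tested at 7 µM)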; 0.84% of 97,000 active; in the data active = inhibition above about 19%;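 also: 0% = DMSO and 100% = reference compound high control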
CD11b adhes enh – increases human CD11b/CD18 adhesion to fibrinogen; P05107+P11215; K562 CD11b/CD18 adhesion to fibrinogen, ATPlite luminescence; activation, % at 10 µM; 0.07% of 93,000 active;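 active = 10 µM primary screen giving 50% or more activity, confirmed by 40% or more on retest at that dose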
Target sequence (P05107 whole entry, looked up, other chains not shown): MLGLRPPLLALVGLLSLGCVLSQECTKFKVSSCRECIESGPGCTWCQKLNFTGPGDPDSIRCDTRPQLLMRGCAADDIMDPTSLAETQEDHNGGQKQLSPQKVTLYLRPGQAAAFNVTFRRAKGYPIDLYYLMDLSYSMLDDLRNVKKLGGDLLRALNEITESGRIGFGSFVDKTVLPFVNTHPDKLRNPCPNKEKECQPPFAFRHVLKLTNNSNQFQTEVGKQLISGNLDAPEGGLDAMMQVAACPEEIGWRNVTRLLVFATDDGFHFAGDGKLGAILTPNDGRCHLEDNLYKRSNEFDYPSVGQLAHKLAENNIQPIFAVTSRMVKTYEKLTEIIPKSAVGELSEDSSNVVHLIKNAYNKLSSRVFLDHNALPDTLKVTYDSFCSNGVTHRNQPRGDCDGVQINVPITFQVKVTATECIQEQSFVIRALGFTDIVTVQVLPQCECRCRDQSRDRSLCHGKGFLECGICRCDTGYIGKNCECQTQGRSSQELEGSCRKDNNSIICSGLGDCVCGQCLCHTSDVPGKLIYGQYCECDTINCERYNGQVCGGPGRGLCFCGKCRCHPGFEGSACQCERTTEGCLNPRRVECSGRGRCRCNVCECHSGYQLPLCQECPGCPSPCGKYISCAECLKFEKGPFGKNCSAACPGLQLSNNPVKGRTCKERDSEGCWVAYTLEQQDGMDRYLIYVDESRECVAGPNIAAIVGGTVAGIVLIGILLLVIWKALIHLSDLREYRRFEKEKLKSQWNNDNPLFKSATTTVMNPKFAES
Pyk2 oligo antag – Pyk2 (human) oligomerization antagonism | Q293 cells, Pyk2 FERM NanoBiT luminescence; stronger effect = lower value | Q14289 | z-score (the deposit names both 25 µM and 10 µM) | 0.83% of 99,000 active;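 active = Z-score of -3 or lower, scaled per plate to the spread of control and sample wells; inactive = z-score above -3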;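 also: negative z-score means lost luminescence so less FERM oligomerization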
Mac1 fbg inh – inhibitors of human CD11b/CD18 binding to fibrinogen. P05107+P11215. K562 CD11b/CD18 adhesion to fibrinogen, ATPlite luminescence; Mn2+ added to activate the integrin. inhibition, % at 10 µM. 0.54% of 93,000 active. AID 1497;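 active = primary inhibition of 50% or more at 10 µM, then 40% or more on retest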
Numbers without * were called inactive. In the library only some 1.8% were active in any assay of this set; here they are far more common.

Results for COCCn1nnnc1C(c1cccs1)N1CCN(c2nc3ccccc3s2)CC1 (stereo not drawn) ?
FAK inh: 0; CD11b adhes enh: -4; Pyk2 oligo antag: -3.4*; Mac1 fbg inh: 4

What do the screens show for `O=C(NCC(c1cccs1)N1CCOCC1)c1ccccc1NS(=O)(=O)c1ccc(Cl)cc1` (stereo not drawn)?
CD11b adhes enh: -6; Mac1 fbg inh: 79*

What do the screens show for `COc1ccc(NC(C#N)c2ccccc2OCc2ccccc2)cc1` (stereo not drawn)?
CD11b adhes enh: -4; Mac1 fbg inh: 24

How did Cc1ccc(S(=O)(=O)C(C)C(=O)c2ccc3c(c2)OCCO3)cc1 (stereo not drawn) do in these assays?
FAK inh: 0; CD11b adhes enh: 0; Pyk2 oligo antag: 1.1; Mac1 fbg inh: -28

Results for Clc1ccc(OCCN2CCN(c3ncnc4sccc34)CC2)cc1 ?
CD11b adhes enh: -8; Pyk2 oligo antag: 1; Mac1 fbg inh: 99*

How did Cc1ccc(C)c(NS(=O)(=O)c2c(C)ccc3nsnc23)c1 do in these assays?
FAK inh: 4; CD11b adhes enh: -1; Pyk2 oligo antag: -0.79; Mac1 fbg inh: 11

How did Cc1ccc(C(=O)/C=C/Nc2cccc(O)c2)cc1 do in these assays?
CD11b adhes enh: -11; Pyk2 oligo antag: 1.6; Mac1 fbg inh: 91*

How did NC(=O)C1CCN(C(=O)Cn2cccc2C(=O)c2ccccc2)CC1 do in these assays?
FAK inh: 2; CD11b adhes enh: -1; Pyk2 oligo antag: 0.1; Mac1 fbg inh: 4

What do the screens show for `N#CC1=C(SCC(=O)NC23CC4CC(CC(C4)C2)C3)NC(=O)C(C#N)C12CCCCC2` (stereo not drawn)?
FAK inh: -1; Pyk2 oligo antag: -3.3*

What do the screens show for `CCOC(=O)c1oc2cc(O)c(CC)cc2c(=O)c1-c1ccc2c(c1)OCCO2`?
CD11b adhes enh: 4; Mac1 fbg inh: -9

Results for Cc1ccc(S(=O)(=O)N/N=C/c2ccc(OCC(=O)NC(C)C)cc2)cc1 ?
FAK inh: 2; Pyk2 oligo antag: 0.94

How did CCOc1cc(CNCc2ccncc2)cc(Br)c1OCc1ccccc1F do in these assays?
FAK inh: 5; CD11b adhes enh: -7; Pyk2 oligo antag: 1.3; Mac1 fbg inh: 89*

How did CCc1nnc(NC(=O)c2sc3nc4cc(C)ccc4cc3c2N)s1 do in these assays?
FAK inh: 11; CD11b adhes enh: 100*; Pyk2 oligo antag: 1.6; Mac1 fbg inh: -11

How did COc1cc(Br)c(C(C)NC(=O)c2cccc(Br)c2)cc1OC (stereo not drawn) do in these assays?
FAK inh: 6; CD11b adhes enh: -6; Pyk2 oligo antag: -3.2*; Mac1 fbg inh: 5

How did CCc1ccccc1N1CCN(S(=O)(=O)c2ccc(F)c(C)c2)CC1 do in these assays?
FAK inh: 1; CD11b adhes enh: 5; Pyk2 oligo antag: -3.3*; Mac1 fbg inh: 28

What do the screens show for `CC(C)(C)n1ncc2c(=O)n(Cc3ccc(Cl)cc3Cl)cnc21`?
FAK inh: -2; CD11b adhes enh: 5; Pyk2 oligo antag: -1; Mac1 fbg inh: 50*

How did CCc1cc2c3c(c1)C1(C(=O)N3C(C)(C)CC2C)C(C#N)=C(N)N2C(=C1C#N)Nc1ccccc12 (stereo not drawn) do in these assays?
CD11b adhes enh: -4; Mac1 fbg inh: 1

Results for O=C1NC(c2ccccc2)=C(c2nc3ccccc3s2)C(c2ccccc2)N1 (stereo not drawn) ?
FAK inh: 3; CD11b adhes enh: 0; Pyk2 oligo antag: -3.6*; Mac1 fbg inh: -6

What do the screens show for `O=C1NC(=Nc2ccccc2)S/C1=C\c1cccn1-c1ccccc1`?
FAK inh: 2; CD11b adhes enh: -5; Pyk2 oligo antag: -2.2; Mac1 fbg inh: 51

What do the screens show for `O=C(NNC1=C(C(=O)C(F)(F)F)CCC1)c1ccccc1O`?
FAK inh: -7; CD11b adhes enh: -5; Pyk2 oligo antag: -1.7; Mac1 fbg inh: -25

How did O=C(O)CNCC1COc2ccccc2O1 (stereo not drawn) do in these assays?
FAK inh: 8; CD11b adhes enh: 5; Pyk2 oligo antag: 1.5; Mac1 fbg inh: -5

Results for O=C(CN1CCN(c2ncccn2)CC1)NCc1ccccc1 ?
FAK inh: -2; CD11b adhes enh: -3; Pyk2 oligo antag: -0.07; Mac1 fbg inh: -1

What do the screens show for `COCCn1c(C)cc(C(=O)COC(=O)c2n[nH]c3ccccc23)c1C`?
CD11b adhes enh: -6; Pyk2 oligo antag: 0.64; Mac1 fbg inh: 53*

What do the screens show for `Cc1cc(N2CCN(c3nc4ccccc4s3)CC2)n2ncnc2n1`?
FAK inh: -1; CD11b adhes enh: -12; Pyk2 oligo antag: 0.52; Mac1 fbg inh: 74*

What do the screens show for `CCOc1cccc(C(=O)Nc2cccc(-c3nnc(-c4ccccc4)o3)c2)c1`?
FAK inh: 2; CD11b adhes enh: 12; Pyk2 oligo antag: -3.6*; Mac1 fbg inh: 1

What do the screens show for `Cc1ccc(NC(=O)Cn2c(/C=C/c3ccccc3)nc3ccccc32)cc1C`?
FAK inh: -8; CD11b adhes enh: 5; Pyk2 oligo antag: -3.8*; Mac1 fbg inh: -27

How did Cc1nc(NCc2ccco2)c2c(C)c(C)sc2n1 do in these assays?
FAK inh: 1; CD11b adhes enh: -6; Pyk2 oligo antag: 0.9; Mac1 fbg inh: 83*

What do the screens show for `c1ccc(NCc2cccnc2)cc1`?
FAK inh: -1; CD11b adhes enh: 4; Pyk2 oligo antag: -1.1; Mac1 fbg inh: -4

What do the screens show for `CCOc1cc(/C=C2\SC(=S)N(Nc3ccccc3)C2=O)ccc1O`?
FAK inh: -2; CD11b adhes enh: -1; Pyk2 oligo antag: -3.6*; Mac1 fbg inh: 3

Results for c1ccc2c(c1)ncn2CCCOc1ccc2c(c1)CCC2 ?
FAK inh: 1; CD11b adhes enh: -3; Pyk2 oligo antag: 0.22; Mac1 fbg inh: 53

Results for O=C(NCc1ccccc1)/C(NC(=O)c1ccccc1)=C(/Sc1ccccn1)c1ccccc1 ?
FAK inh: 2; Pyk2 oligo antag: -4.1*

What do the screens show for `Cc1ccc(Cl)c(OC(=O)c2nn(C(C)C)c(=O)c3ccccc23)c1`?
CD11b adhes enh: -1; Mac1 fbg inh: 18

Results for O=C(COc1ccc(S(=O)(=O)N2CCCCC2)cc1)NCc1cccnc1 ?
FAK inh: -1; CD11b adhes enh: -2; Pyk2 oligo antag: 0.55; Mac1 fbg inh: -28

Results for NC(CC(=O)O)c1ccc(Br)cc1 (stereo not drawn) ?
CD11b adhes enh: -3; Mac1 fbg inh: 1

How did O=C(N/N=C(\c1ccccc1)c1cccnc1)C(O)(c1ccccc1)c1ccccc1 do in these assays?
FAK inh: 7; Pyk2 oligo antag: -3.9*

Results for COc1cc(/C=C2\SC(=S)N(Nc3ncc(C(F)(F)F)cc3Cl)C2=O)ccc1O ?
FAK inh: 1; CD11b adhes enh: 4; Pyk2 oligo antag: -3.1*; Mac1 fbg inh: -3

How did O=C1COc2ccc(C(=O)CSc3nnc(Cc4cccs4)n3-c3ccc(Cl)cc3)cc2N1 do in these assays?
FAK inh: -6; Pyk2 oligo antag: 0.14

How did CCOC(=O)C(C(=O)OCC)c1cc(Br)c2noc3c2c1C(=O)c1ccccc1-3 do in these assays?
FAK inh: 15; CD11b adhes enh: -4; Pyk2 oligo antag: -0.64; Mac1 fbg inh: 7

What do the screens show for `CCCn1nc(NC(=O)c2cccs2)c2cc3ccccc3nc21`?
FAK inh: -4; Pyk2 oligo antag: 0.01

Results for COc1c(S(=O)(=O)N2CCCCC2)ccc2c(S(=O)(=O)N3CCCCC3)cccc12 ?
FAK inh: -2; Pyk2 oligo antag: -3.5*
